Pf growth 48h – inhibits P. falciparum growth in the first generation, 48 h; P. falciparum luciferase growth in erythrocytes, 48 h; Potency, µM (series often up to 28.7 µM), for the others: at the highest dose activity change, negative = inhibition, most hits filed as inhibitors; 5.9% of 310,000 active; AID 504832; note: % is set by controls: 0 for no effect and ±100 for the full control effect
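Erythrocytes infected with P. falciparum carrying an integrated firefly luciferase reporter (2% hematocrit, 0.1% parasitemia final) were exposed to compounds in RPMI 1640 with 0.5% Albumax at 37 C, 5% CO2. Growth inhibition was scored as reduced luminescence.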
VACV Venus inh – vaccinia inhibition (Venus reporter); Vaccinia virus Venus reporter expression, fluorescence; Potency, µM (titrated, usually from 36.5 µM), for inactives: at the top dose activity change, negative = inhibition, hits mostly inhibitors; 0.46% of 330,000 active; calls by dose curve; tested in A549 cells; note: % is set by controls: 0 for no effect and ±100 for the full control effect; nearly all actives have a fitted effect of over 30% in size
NS1 inh – blocks influenza NS1 protein function; 0.4% of 270,000 active; AID 2326; Potency, µM (titrated, usually from 46.1 µM), for inactives: top-dose activity, positive = more growth; calls by dose curve; note: actives are rising curves; nearly all actives have a fitted effect of over 50% in size
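Growth recovery, yeast-based: influenza A NS1 expressed in S. cerevisiae causes slow growth, and suppressors are detected by OD600. The parent strain without NS1 is used as positive control.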
Pf growth 96h – P. falciparum growth inhibition at 96 hours | Potency, µM (titrated, usually from 28.7 µM), without a hit: at the highest dose activity change, negative = inhibition, usual class: inhibitors | AID 504834 | P. falciparum luciferase reporter growth, 96 h | 6.9% of 320,000 active; note: % is set by controls: 0 for no effect and ±100 for the full control effect
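Cell-based qHTS: luciferase-tagged P. falciparum in erythrocytes (2% hematocrit, 0.05% parasitemia final) incubated with compounds for 96 hours, 37 C, 5% CO2; luciferase detection reagent then added and luminescence measured.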
HCV inhibitor – HCV inhibition. 3.4% of 340,000 active. Potency, µM (top dose mostly 41.8 µM), inactives show at the top dose activity change, negative = inhibition, most hits filed as inhibitors. Huh7.5.1 HCVcc-Cre infection, luciferase reporter, 44 h; note: % is set by controls: 0 for no effect and ±100 for the full control effect
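1,000 cells/well; 4 h culture; + compound; + HCVcc-Cre (~0.5 moi); 44 h; luciferase substrate, RT 15 min; read 15 sec.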
VACV mCherry inh – inhibitors of vaccinia virus infection (mCherry reporter signal); Vaccinia virus mCherry reporter infection, fluorescence; Potency, µM (highest dose often 36.5 µM), for inactives: at the top dose activity change, negative = inhibition, usual class: inhibitors; 0.63% of 310,000 active; AID 720579; calls by dose curve; tested in A549 cells; note: % is set by controls: 0 for no effect and ±100 for the full control effect; nearly all actives have a fitted effect of over 35% in size
Active calls of the source: *; i = inactive; ? = inconclusive; . = not tested or not shown; ! = a repeat was not active; [ ] = remark or other dose. This is a sample that favours compounds with a hit; in the whole collection about 11% have one here. Unless noted, calls come from the whole dose curve; as a rule, active = well fitted inhibition curve with a large enough effect; inconclusive = small, poorly fitted or top-dose-only effect, or another doubt; inactive = no such curve, though single readings can be large or run the other way. Potency is the fitted concentration of half-maximal effect.

SMILES	Pf growth 48h	VACV Venus inh	NS1 inh	Pf growth 96h	HCV inhibitor	VACV mCherry inh
COc1cccc(CN2CCN(C(c3ccccc3)c3ccccc3)CC2)c1O	?	-1%	2%	0.41µM*	-55%	?
Cc1cccc(C)c1NC(=O)CSc1nnc(Cc2ccccc2)o1	-17%	?	-1%	12µM*	7%	-1%
O=C(NNC(=O)c1cccs1)c1csc(N2CCOCC2)n1	20%	-17%	.	47%	30%	-7%
COc1ccc2[nH]cc(C(=O)CN(C)C)c2c1	.	8%	.	.	1%	-1%
O=C(Nc1ccc(N2CCOCC2)cc1)C1=NN(c2ccccc2)C(=O)CC1	-12%	-6%	.	19%	-3%	-15%
CCOCc1c(C(=O)NC2=Nc3ccccc3NC(CC)=C2C(=O)OCC)oc2ccccc12	?	-13%	.	?	?	i
CC(=O)c1ccc(N2C(=O)[C@@H]3C(C(=O)CCN4C(=O)c5ccccc5C4=O)=NN[C@@H]3C2=O)cc1	-2%	-5%	?	2.3µM*	4%	-14%
COc1ccccc1N(CC(=O)NCc1ccco1)C(=O)CCC(=O)Nc1ccccn1	?	0%	4%	0%	18%	1%
CCOc1cc(C(=O)Nc2ccc(NC(C)=O)cc2)ccc1OCC(=O)N1CCCCC1	-19%	-15%	7%	12µM*	?	-14%
CCCn1cnc2scc(-c3ccc(OC)cc3)c2c1=O	-13%	-21%	-20%	-12%	-5%	-5%
CCN1C(=O)[C@H]2[C@@H](c3ccc(-c4ccc(OC)cc4)c(OC)c3)N[C@@](CC(C)C)(C(=O)OC)[C@H]2C1=O	.	-30%	.	.	?	i
Cc1ccc(CN2C3CCCC2CC(NC(=S)NCc2ccccc2)C3)cc1 (stereo not given)	12µM*	-21%	-3%	0%	?	?
CCCn1c(=O)c2c(nc3n2CCCN3Cc2ccccc2)n(C)c1=O	?	.	-15%	13µM*	?	.
CCCCn1c(-c2ccc(Br)cc2F)nc2c1c(=O)[nH]c(=O)n2CC(C)C	10µM*	0%	-2%	?	?	i
CCOc1ccc(Oc2cc(NC(=O)c3ccco3)cc([N+](=O)[O-])c2)cc1	6.6µM*	-7%	-115%	1.7µM*	?	0%
O=C(COC(=O)Cc1ccccc1)Nc1ccc(Cl)cn1	5%	-1%	.	4%	12%	5%
COCCOCCOCCC(=O)NC1CC2CCC1(C)C2(C)C (stereo not given)	6%	.	-1%	.	17%	.
CCN(C(=O)c1ccccc1)c1ccc([N+](=O)[O-])cc1	?	-3%	-2%	8.3µM*	3%	i
COc1ccc(OC)c2c(C)c(C)[nH]c12	?	-12%	-2%	0%	10µM*	-15%
CCCCCNCC(=O)Nc1cccc(C(=O)Nc2cccc(C(F)(F)F)c2)c1	4.7µM*	?	-1%	3.3µM*	?	?
Cc1ccc(-n2nc3c(N4CCC(C(=O)NCc5ccccc5C)CC4)nnc(C)c3c2C)cc1	?	.	5%	?	6.3µM*	.
CCCCN1CC[C@H]2C=CC[C@@H](C(=O)Nc3ccc(Cl)c(C(F)(F)F)c3)[C@H]2C1=O	.	?	.	.	20%	-22%
COc1ccc(C(=O)NC(C)c2nnc(SCc3ccc(Cl)c(Cl)c3)n2C)cc1 (stereo not given)	?	-16%	5%	12µM*	-14%	-3%
Cc1ccnc(SC2CC(=O)N(c3ccc(C(C)C)cc3)C2=O)n1 (stereo not given)	-28%	.	14%	?	2%	.
Cc1ccc(C)c(S(=O)(=O)N2CCN(C(=O)CSc3ccccc3F)CC2)c1	?	.	1%	15µM*	-16%	.
SMILES	Pf growth 48h	VACV Venus inh	NS1 inh	Pf growth 96h	HCV inhibitor	VACV mCherry inh
C#CCOCCOCCOCCNc1nc(N2CCN(C(=O)Cn3cc(CC(C)O)nn3)CC2)nc(N2CCN(C(=O)[C@H]([C@@H](C)CC)n3cc(CCCN=C(N)N)nn3)CC2)n1 (stereo not given in full)	-20%	-10%	-9%	4.7µM*	-14%[8.37 µM]	i
Cc1ccc2oc(C(=O)N3CCC(O)(c4ccccc4)CC3)c(C)c2c1	?	.	-22%	10µM*	-4%	.
OC(c1ccccc1)c1nc(-c2ccc(F)c(Cl)c2)cs1 (stereo not given)	.	-13%	.	.	.	32%
Cc1ccc(-c2cc(-c3ccccc3)c3c(N)c(S(C)(=O)=O)sc3n2)cc1	.	?	17%	7%	-7%	?
CSc1ccccc1NC(=O)c1cccnc1	8%	-10%	4%	13%	3%	-10%
CCOC(=O)CSc1nc2c(c(-c3ccc(C)o3)c1C#N)CCCC2	-30%	.	-17%	-25%	?	.
C1CCCN(C2CCNCC2)CC1	0%	-11%	2%	?	-30%	-9%
CC(C)(C)OC(=O)C[C@@H]1C/C=C\C[C@@H](CC(=O)N(CCO)Cc2ccccc2)C(=O)N2CCC[C@H]2COC1=O	.	-13%	.	.	-2%	-14%
Cc1ccc(OCC(=O)Nc2cc(-c3nn4c(C)nnc4s3)ccc2C)cc1	?	.	-1%	7.4µM*	-5%	.
COc1ccc(C(CCNCc2ccc(N(C)C)cc2)C(C)C)cc1 (stereo not given)	9.3µM*	.	-2%	7.4µM*	?	.
CCCCN1CC(COc2ccccc2)OC1=O (stereo not given)	2%	-3%	-72%	2.9µM*	10%	-10%
O=C(Cc1ccccc1)NCc1n[nH]c(=S)n1-c1ccccc1	12%	-4%	.	9%	9%	14%
O=C(NCCc1c[nH]c2ccccc12)/C(=C/c1cccnc1)NC(=O)c1ccco1	11%	.	6%	?	7%	.
Cc1ccc(C(=O)Nc2cccc(-c3ccc(N4CCOCC4)nn3)c2)cc1C	?	0%	.	?	?	i
Cc1ccc(C(=O)N/C(=C\c2ccc(-c3ccccc3[N+](=O)[O-])o2)C(=O)NCCN(C)C)cc1	1.5µM*	-23%	-13%	?	-27%	-15%
CCCOc1ccc(C(C)=O)cc1CC(C(N)=O)C(N)=O	.	1%	8%	20%	20%	-14%
Cc1cc(N2CCN(C)CC2)nc2ccc(NC(=O)c3ccccc3F)cc12	33%	-24%	.	9.3µM*	-24%	-3%
Cc1cccc(Nc2nc(N)c([N+](=O)[O-])c(N3CCOCC3)n2)c1	?	-29%	-6%	?	-12%	?
CC(C)(CC(=O)N1CCN(c2ccc(Cl)cc2)CC1)CC1=NS(=O)(=O)c2ccccc2N1	9.3µM*	?	-42%	102%	?	?
CN1CCCN(CC(O)COCc2cccs2)CC1 (stereo not given)	13%	-29%	-7%	24%	34%	.
COc1cccc(CNC(=O)COC(=O)CNC(=O)c2ccc(-c3ccccc3)cc2)c1	19%	.	.	-13%	?	.
COc1ccc(C)cc1NS(=O)(=O)c1ccc(NC(=O)CN(c2cc([N+](=O)[O-])ccc2C)S(C)(=O)=O)cc1	?	?	8%	18%	10µM*	-30%

Bioassay records as filed in PubChem.
